In the supplement of paper PMC6522484 one finds cell viability data, which are given here for 40 compounds.

± gives the standard deviation of the averaged measurements.

The test system of this assay is DLD1. Nature of the assay: cell viability (CellTiter-Glo) relative to plate median (fraction of plate median); higher = more viable cells. Particulars: 5 µM; treatment time 24 h; reporter: 7TFP. In a few lines:
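For this screen, colorectal cancer cell lines carrying stable lentiviral TCF/Wnt firefly luciferase reporters, either 7TFP or TCF4/Wnt, were seeded into 384-well plates. A day's wait of 24 h preceded addition of library compounds at a final 5 µM, which stayed on the cells for 24 h. Firefly luciferase or CellTiterGlo luminescence, read on parallel plates, was normalised to the plate median per well, and the reported value is the mean of two independent replicates.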
On the technique in general: In ATP-based viability assays light output follows the ATP content of the culture.
As to `CN1CCC(=C2c3ccccc3Sc3ccccc32)CC1`, the cell viability is 1.004 ± 0.0092.
Then `CC(C)c1c(O)c(-c2cc3c(c(C(C)C)c2O)CCC2C(C)(C)CCC[C@]32C)cc2c1CCC1C(C)(C)CCC[C@]21C` (stereo not given in full), with 1.02 ± 0.083; and `CC(C)CCC[C@@H](C)[C@H]1CC[C@H]2[C@@H]3CC=C4C[C@@H](O)CC[C@]4(C)[C@H]3CC[C@]12C`, with 1.03 ± 0.067.
In the case of `O=c1occ(C(O)CO)c2cccc(O)c12` (stereo not given) [Oospoglycol] it was 0.886 ± 0.079.
Then `O=C(NC(Cc1cc(=O)[nH]c2ccccc12)C(=O)O)c1ccc(Cl)cc1` (stereo not given), with 0.93 ± 0.0071; and `NC[C@@H]1O[C@@H](O[C@H]2[C@H](O)[C@@H](O[C@H]3O[C@H](CO)[C@@H](O)[C@H](N)[C@H]3O)[C@H](N)C[C@@H]2N)[C@@H](O)[C@H](O)[C@H]1O`, with 0.986 ± 0.091; and `O=C1C=C2CC3(O)COc4c(ccc(O)c4O)C3=C2C=C1O` (stereo not given), with 0.988 ± 0.073.
Compound `CC[C@H](CC[C@@H](C)[C@H]1CC[C@H]2[C@@H]3CC=C4C[C@@H](O)CC[C@]4(C)[C@H]3CC[C@]12C)C(C)C` [beta-SITOSTEROL] yielded a cell viability of 1.07 ± 0.13.
In the case of `CCCCCC(=O)O[C@]1(C(C)=O)CC[C@H]2[C@@H]3CCC4=CC(=O)CC[C@]4(C)[C@H]3CC[C@@]21C` it was 0.993 ± 0.0099; in that of `CCCCC/C=C/CCC(=O)N[C@H]1[C@H](Oc2c3cc4cc2Oc2ccc(cc2Cl)[C@@H](O[C@@H]2O[C@H](CO)[C@@H](O)[C@H](O)[C@H]2NC(C)=O)[C@@H]2NC(=O)[C@H](NC(=O)[C@@H]4NC(=O)[C@H]4NC(=O)C(Cc5ccc(c(Cl)c5)O3)NC(=O)[C@H](N)c3ccc(O)c(c3)Oc3cc(O)cc4c3)c3ccc(O)c(c3)-c3c(OC4O[C@H](CO)[C@@H](O)[C@H](O)[C@@H]4O)cc(O)cc3[C@@H](C(=O)O)NC2=O)O[C@H](CO)[C@@H](O)[C@@H]1O` (stereo not given in full) [TEICOPLANIN [A(2-1) shown]], 1.04 ± 0.035.
Then `CN(C)c1ccc(C(=C2C=CC(=[N+](C)C)C=C2)c2ccc(N(C)C)cc2)cc1`, with 0.703 ± 0.016; and `CC1CC2C3CCC4=CC(=O)C=CC4(C)C3(F)C(O)CC2(C)C1C(=O)CO` (stereo not given), with 0.954 ± 0.033.
Then `NNCCc1ccccc1`, with 0.995 ± 0.11; and `CCOC(=O)[N-]c1c[n+](N2CCOCC2)no1`, with 1.065 ± 0.0071.
For the compound `COC(=O)c1c(C)cc(O)cc1O`, the cell viability was found to be 0.999 ± 0.03.
In the case of `CC(=O)O[C@@H]1CC2C(C)(C)[C@H](O)CC[C@]2(C)C2CC[C@@]3(C)[C@H](c4ccoc4)OC(=O)C4OC43[C@@]21C` (stereo partly drawn) [alpha-DIHYDROGEDUNOL] it was 1.03 ± 0.028.
Then `CCOC(=O)[C@@](C)(N)Cc1ccc(O)c(O)c1`, with 1 ± 0.025; and `CC(C)CCCC(C)C1CCC2C3=CCC4CC(O)CCC4(C)C3CCC21C` (stereo not given), with 1.05 ± 0.064; and `NC(=O)NCCC[C@H](N)C(=O)O`, with 1 ± 0.12.
The compound `CCCC(=O)Nc1ccc(OCC(O)CNC(C)C)c(C(C)=O)c1` (stereo not given) showed a cell viability of 0.942 ± 0.11.
Then `CC(=O)C1=C(O)C=C2Oc3c(C(C)=O)c(O)c(C)c(O)c3C2(C)C1=O` (stereo in doubt), with 0.995 ± 0.035; and `CCc1c(O)cc(C(C)CC)oc1=O` (stereo not given) [Germicidin], with 1.02 ± 0.014; and `CS(=O)(=O)CCCCN=C=S`, with 0.722 ± 0.18.
Take `COc1c(N2C[C@@H]3CCCN[C@@H]3C2)c(F)cc2c(=O)c(C(=O)O)cn(C3CC3)c12`: the cell viability came out at 0.861 ± 0.14.
In the case of `COc1cc2c(cc1OC)-c1c(oc3cc(O)cc(O)c3c1=O)CO2` it was 0.988 ± 0.12; in that of `Cn1c(=O)[nH]c(=O)c2[nH]cnc21`, 0.955 ± 0.026.
Then `NC(=O)NO`, with 1.06 ± 0.09.
In the case of `C[C@H]1COc2c(N3CCN(C)CC3)c(F)cc3c(=O)c(C(=O)O)cn1c23` it was 0.891 ± 0.025; in that of `CCN(CCCc1ccccc1)CCCc1ccccc1`, 1 ± 0.22.
Consider `OC[C@H]1O[C@@](CO)(O[C@H]2O[C@H](CO)[C@@H](O)[C@H](O)[C@H]2O)[C@@H](O[C@H]2O[C@H](CO)[C@@H](O)[C@H](O)[C@H]2O)[C@@H]1O`, for which the cell viability worked out at 1.01 ± 0.047.
For the compound `C[C@@H]1C[C@H]2[C@@H]3CCC4=CC(=O)C=C[C@]4(C)[C@@]3(F)[C@@H](O)C[C@]2(C)[C@@]1(O)C(=O)COP(=O)(O)O`, the cell viability worked out at 1.03 ± 0.052.
Then `CC(=O)O[C@]1(C(C)=O)CC[C@H]2[C@@H]3C=C(C)C4=CC(=O)CC[C@]4(C)[C@H]3CC[C@@]21C`, with 0.988 ± 0.088; and `CC(=O)O[C@@H]1CC2C(C)(C)[C@H](O)C[C@H](O)[C@@]2(C)C2CC[C@]3(C)C(=CC(=O)O[C@@H]3c3ccoc3)[C@]21C` (stereo not given in full), with 0.961 ± 0.098; and `CN(C)c1ccc(O)c2c1C[C@H]1C[C@H]3[C@H](N(C)C)C(O)=C(C(N)=O)C(=O)[C@@]3(O)C(O)=C1C2=O`, with 0.991 ± 0.0099.
Turning to `Cc1cc(/C=C/c2ccc3cc(N(C)C)ccc3[n+]2C)c(C)n1-c1ccccc1`, the cell viability stood at 0.899 ± 0.057.
Compound `C[C@]12C=CC(=O)C=C1CC[C@H]1[C@@H]3C[C@@H](O)[C@](O)(C(=O)CO)[C@@]3(C)C[C@H](O)[C@@]12F` returned a cell viability of 0.999 ± 0.086.
In the case of `CC(C)=CCc1cccc2c(C[C@@H]3NC(=O)[C@H](C)NC3=O)c[nH]c12` [Terezine D] it was 1.03 ± 0.021; in that of `C#C[C@]1(O)CC[C@H]2[C@@H]3CCc4cc(O)ccc4[C@H]3CC[C@@]21C`, 0.934 ± 0.016.
Take `C=C(C)[C@@H]1CC=C(C(=O)O)CC1`: the cell viability turned out to be 1.055 ± 0.0071.
Then `CN(C)CCOC(=O)C(c1ccccc1)C1(O)CCCC1` (stereo not given), with 0.986 ± 0.0014.
